# Assay outcomes from PubChem BioAssay.
# Pf Dd2 inh: qHTS Primary assay for Inhibitors of Plasmodium falciparum Dd2 growth in vitro | P. falciparum Dd2 growth, SYBR Green, 72 h | Potency, µM (doses to about 28.9 µM), for inactives: at the highest dose activity, negative = inhibition, usual class: inhibitors | hit rate 4.3% among 120,000; active = well fitted inhibition curve with a large enough effect;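 also: plate controls were DMSO vehicle for no effect and reference drug for full effect; nearly all actives have a fitted effect of over 65% in size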
#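 Infected erythrocytes (Dd2, 0.3% parasitemia, 2.5% hematocrit final) are added to compound in RPMI-1640/Albumax II medium, grown 72 h at 37C in low oxygen, then lysed with saponin/Triton-X containing SYBR Green and read by fluorescence.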
# * hit, by the source's call; i = inactive; [ ] = remark or other dose. This is one part of a sample in which hits are shown more often than they occur. Potency is read from the fitted curve at half-maximal effect.
SMILES,Pf Dd2 inh
O=C(Nc1cccc(-c2ccco2)c1)C1CCN(Cc2ccc(CO)o2)CC1,-25.2%
COCC(=O)N1CCC2(CC1)OC(=O)N(Cc1cccc(OC)c1)C2(C)c1cccnc1 (stereo not drawn),-10.2%[44.1 µM]
COc1ccccc1CN1C[C@@H]2C(=O)N(Cc3ccc4c(c3)OCO4)C(=O)[C@@H]2C1,11.9%
Cc1ccc(C(=O)N2CCC(CCC(=O)NCc3nc4ccccc4n3C)CC2)cc1,-40.4%
COCCC1(N(C)C)CCN(C(=O)c2ccnn2C)CC1,5.0%
c1ccc(OCc2cc(CC3(NC4CCC4)COC3)no2)cc1,-18.3%[44.1 µM]
Cc1ccc(N2C(=O)N(Cc3cc(=O)n4ccccc4n3)c3ccccc3S2(=O)=O)cc1Cl,10µM*
CCCN(CC1CCOC1)C(=O)c1cccc(Cl)c1 (stereo not drawn),8.5%[5.79 µM]
COc1cccc(-c2noc(-c3ccc(-c4cn[nH]c4)nc3)n2)c1OC,-23.2%
N#Cc1cccc(C(=O)N2CCOCCNC(=O)CC2)c1,13.7%
O=C(CC1N=C2c3ccccc3N=C(SCc3ccc(F)cc3)N2C1=O)NCCc1ccccc1 (stereo not drawn),-18.2%
Cc1nncn1C1CCN(S(=O)(=O)c2ccc(C(F)(F)F)cc2)CC1,-12.6%
O=C(CC1CCCCN(Cc2ccccc2)C1=O)NC1CC1 (stereo not drawn),-12.0%
CC(C)(C)C1CCc2c(sc(NC(=O)c3ccco3)c2C(=O)Nc2ccccc2Cl)C1 (stereo not drawn),56.4%
CCCCCC(=O)Nc1nc2c(s1)C[C@@H]1[C@](C)(CO)[C@H](O)CC[C@@]1(C)[C@@H]2CC(=O)N[C@H](C)c1ccccc1,5.01µM*
CC(C)COC(=O)/C(C#N)=C\c1ccc(-c2ccccc2Cl)o1,1.12µM*
Cc1cc(C)n(CC(=O)NCC2(C)CCOCC2)n1,-23.3%
Cc1ccc(C(=O)N2CCC3(CCCN(C4CCOCC4)C3=O)C2)cc1F (stereo not drawn),-10.6%
CCOC(=O)c1ccc(N2C(=O)c3[nH]nc(-c4ccc(OC)cc4)c3C2c2ccccc2Cl)cc1 (stereo not drawn),-7.5%
COC(=O)c1ccc(OCC2c3cc(OC)c(OC)cc3CCN2C(=O)Cc2ccc(OC)c(OC)c2)cc1 (stereo not drawn),11.2µM*
Cn1cccc1CN1CCC2(C1)C(=NC1CCCC1)NC(=O)N2c1cc(F)cc(F)c1 (stereo not drawn),8.91µM*
O=C(NCCC1=CCCCC1)c1ccc(N2CC3CC(C2)[C@H]2CCCC(=O)N2C3)nc1 (stereo partly drawn),-6.6%
COCCOCc1nc(C2CCCCN2C(=O)Nc2cccc(Cl)c2)no1 (stereo not drawn),i
CCCNC(=O)N1CCC(N2CC(OCC3CC3)C23CCCCC3)CC1 (stereo not drawn),8.91µM*
O=C(NCc1ccc(F)cc1)c1nc(-c2ccc(Cl)cc2)c2ccccn12,10µM*
SMILES,Pf Dd2 inh
CC(C)(C)CN1CCC2(Cc3ccccc3CNC2=O)C1 (stereo not drawn),-25.0%[44.1 µM]
CCCc1noc(CN(C)C(=O)[C@@]23CNC[C@@H]2CN(Cc2ccccc2)C3)n1,-25.9%
O=C(NCc1ccncc1)C1CN(C(=O)COc2ccccc2)CC12CCOCC2 (stereo not drawn),-12.1%
CCOc1ccc(C(=O)N2CCC([C@@H]3CNC[C@H]3CO)CC2)cc1OCC,-8.2%
CCCCN(CC)C(=O)CN1C(=O)NC(c2ccccc2)C2=C1COC2=O (stereo not drawn),-6.4%
COc1ccc(CCNC(=O)c2c[nH]n3c(=O)c(Cc4ccccc4Cl)c(C)nc23)cc1OC,10µM*
CCOC(=O)c1cc(-c2ccc(C)cc2)n(CC(=O)Nc2cccc(C(C)=O)c2)c1C,i
CN(C)c1nc2c(c(=O)[nH]1)CCN(Cc1ccccc1F)CC2,i[5.79 µM]
COc1ccc(C(CNC(=O)COc2cc(C)cc(C)c2)N2CCOCC2)cc1 (stereo not drawn),-20.8%
COc1cccc(C2Cn3nnc(-c4nc(-c5ccc(SC)cc5)no4)c3CO2)c1 (stereo not drawn),-4.7%
O=C(c1ccoc1)N1CC[C@@H]2[C@@H](CCC(=O)N2CCc2cnc[nH]2)C1,-10.1%
O=C(Nc1cccn2nc(C3CCC3)nc12)c1cccc(C(F)(F)F)c1,4.47µM*
O=C(Cn1cc(S(=O)(=O)c2ccccc2)c(=O)c2cc(Cl)ccc21)Nc1ccc2c(c1)OCO2,8.91µM*
O=C(CC(c1ccc(Cl)cc1)c1c[nH]c2ccc([N+](=O)[O-])cc12)N1CCOCC1 (stereo not drawn),-10.6%
CCCN1CCCC12Cc1ccccc1CN(C(=O)C(C)C)C2 (stereo not drawn),8.91µM*
O=C(Nc1ccc([C@@H](O)[C@H]2COCC(=O)N2Cc2ccncc2)cc1)C1CCC1,4.0%[44.1 µM]
Cc1cc(C[C@@H]2COC[C@@H]2NC(=O)c2cnn3ccccc23)on1,-13.7%
CCOc1cc(C2Sc3ccccc3NC3=C2C(=O)c2ccccc23)ccc1O (stereo not drawn),11.2µM*
CCc1ccc2ncc(C(=O)c3ccc(C)c(C)c3)c(N3CCC(C(N)=O)CC3)c2c1,-34.3%
COc1ccc(Nc2nc(-c3ccccc3F)nc3ccccc23)cc1OC,i
